According to PubChem BioAssay AID687 (PCMD, 2007):
Out of some 33,000 compounds screened, about 95 (0.3%) were called active.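 The calls were made as follows: active = inhibition above 40% in the primary screen; inactive = the rest.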 Only a selection was taken, and actives are over-represented in it overall.

What follows are compounds tested against Coagulation factor XI (Homo sapiens) (UniProt P03951) (assay: human FXIa protease inhibitors, primary screen, biochemical, single compound per well (AID 687;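 also: 0% = enzyme without compound and 100% = blank wells lacking enzyme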)). Conditions: purified human FXIa, fluorogenic AMC substrate cleavage; at 10 µM; active compounds read high.
Sequence of Coagulation factor XI (Homo sapiens) (P03951 19-387 limits assumed): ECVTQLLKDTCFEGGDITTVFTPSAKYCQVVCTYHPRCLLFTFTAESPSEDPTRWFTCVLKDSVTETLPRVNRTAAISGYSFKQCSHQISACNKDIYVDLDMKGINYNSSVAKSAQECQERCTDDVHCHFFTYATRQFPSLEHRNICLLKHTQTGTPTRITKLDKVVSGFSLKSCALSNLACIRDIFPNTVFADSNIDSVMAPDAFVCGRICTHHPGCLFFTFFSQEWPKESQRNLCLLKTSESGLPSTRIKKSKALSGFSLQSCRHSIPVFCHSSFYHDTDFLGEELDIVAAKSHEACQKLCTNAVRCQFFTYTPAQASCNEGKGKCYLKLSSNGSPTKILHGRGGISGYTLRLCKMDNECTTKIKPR
Sequence of Coagulation factor XI (Homo sapiens) (P03951 388-625 limits assumed): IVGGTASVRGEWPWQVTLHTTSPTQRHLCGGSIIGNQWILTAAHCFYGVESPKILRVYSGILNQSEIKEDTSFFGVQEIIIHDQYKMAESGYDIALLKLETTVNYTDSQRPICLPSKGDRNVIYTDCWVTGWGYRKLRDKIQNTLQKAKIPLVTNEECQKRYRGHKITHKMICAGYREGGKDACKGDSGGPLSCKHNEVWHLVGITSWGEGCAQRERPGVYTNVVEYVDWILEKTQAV

inhibition, inactive:
CCn1c(SCC(=O)Nc2ccc(OC)c(OC)c2)nnc1-c1c[nH]c2ccccc12 7.43%
CCCCSc1[nH]c(=O)c(C(=O)OCC)cc1C#N -3.65%
O=C1C=C(NCCNc2c(F)c(F)c(CO)c(F)c2F)CCC1 -9.07%
COc1cc2c(cc1OC)C(C(C)C)=NC(C)(C)C2 2.2%
CCN(CC)C(=O)CSc1nnc(C2CCCCC2)o1 5.02%
CC(=O)OC(C(=O)NCCc1ccccc1)c1cccnc1 (stereo unspecified) 4.94%
CCOc1ccc(S(=O)(=O)N2CCCCCC2)c2ccccc12 -9.47%
CCOCc1nnc(NC(=O)CSc2ccc(C)cc2)s1 -2.27%
CC(C)(C)c1cc(=O)n2c(nc3ccccc32)[nH]1 2.42%
COc1cccc(OC)c1C(=O)Nc1ccc(N2CCCCC2)cc1 4.14%
Cc1cc(=O)oc(C)c1C(=O)N1CCCCC1 32.7%
CC1(C)CC(=O)NC=C(c2ccccc2)C1 2.57%
Cc1cc(C)n(-c2nnc(C)n2NC(=O)c2cccc(Cl)c2)n1 -1.74%
Cc1ccc(C(=O)N2CCN(C3CCCCC3)CC2)s1 -2.79%
CCOC(=O)c1c(N)sc(C(C)=O)c1C 5.4%
COC(=O)c1ccc(CSc2ccc3nnc(-c4ccccc4)n3n2)o1 1.01%
COCCn1c(=S)[nH]c2cc(C(=O)NCCc3ccc(OC)c(OC)c3)ccc2c1=O 1.93%
Nc1nc(SCc2ccccc2Cl)n[nH]1 -1.35%
O=C(CN1CCSCC1)N/N=C/c1ccc(F)cc1 -8.31%
Nn1c(SCC(=O)NC2CCCC2)nnc1-c1ccccc1F -0.95%
CCOc1ccc(C(O)Cc2nc3ccccc3n2C)cc1 (stereo unspecified) 4.61%
CCOc1ccc(C(=O)Nc2ccncc2)cc1 -1.05%
Cc1cc(=O)oc2ccc(OCC(=O)O)cc12 -9.94%
COc1ccc(C(=O)CSc2nccc(=O)[nH]2)cc1 4.89%
CCC(=O)N(Cc1ccccc1)c1ccccn1 -8.8%
COc1ccc(-c2cn(-c3ccc(C)cc3)c(=O)n2CC(=O)Nc2ccc(OC)c(OC)c2)cc1 -1.74%
COc1ccc(CN2CCn3ncc(C(=O)Nc4ccc(Cl)cc4Cl)c3C2=O)cc1 8.32%
COC(C)(C)[C@]12CC(O)(C(C)C)ON1[C@H]1CCCCC1N2O (stereo partly specified) 0.57%
CC(=O)c1c(C)[nH]c(C(=O)NCc2ccc(C)cc2)c1C 4.49%
O=c1[nH][nH]c(C(F)(F)F)c1C=NCc1ccccc1Cl -12.4%
COc1ccc(-c2cc(C)nc3nc(N)nn23)cc1 -7.55%
O=P(c1ccc2c(c1)OCCO2)(N1CCOCC1)N1CCOCC1 2.3%
COc1ccc(-c2nnc(SCC(=O)c3ccc4c(c3)OCCO4)o2)cc1 -2.7%
CCCc1nc2oc3c(OCC)ncnc3c2c2c1COC(C)(C)C2 26%
COc1ccc(-n2cnc3cc(NCc4ccco4)ccc32)cc1 4.4%
COCCn1c(C)cc(C2=NNC(=Nc3ccc(F)cc3)SC2)c1C -6.11%
CC(C)C(=O)Nc1nnc(Sc2ccc(N(C)C)cc2)s1 -3.42%
Cc1ccc(S(=O)(=O)N2CCN(Cc3cccc(C)c3O)CC2)cc1 -1.32%
CCC(=O)NC(Nc1nc2ccc(C)cc2s1)(C(=O)OC)C(F)(F)F (stereo unspecified) 0.39%
C=C(C)CNC(=S)/N=c1\scc(C)n1CC -6.03%
CCCC(C(=O)NCc1ccco1)N(C(=O)CNS(=O)(=O)c1ccccc1)C1CCCC1 (stereo unspecified) -1.8%
